Measured values published in PubChem BioAssay AID686979 (National Center for Advancing Translational Sciences (NCATS), 2013).
Out of some 420,000 compounds screened, about 50,000 (12%) were called active. A call without a number means that no potency is given here. Inconclusive results (about 26%) are left out. Calls follow the shape of the dose curve; as a rule, active = well fitted inhibition curve with a large enough effect; inconclusive = small, poorly fitted or top-dose-only effect; inactive = flat fitted curve, though single readings scatter. The full list was thinned out, with actives kept by preference. Where a SMILES comes first, the peptide text is derived from it. Bridges are numbered along the chain shown (N, C = ends). [ ]: non-standard residue; d: D form. The star is where a group is joined. X4 = CC[C@H](C)CCCCC(=O)*; Dab = NCC[C@H](N)C(=O)O

Assay: qHTS for Inhibitors of human tyrosyl-DNA phosphodiesterase 1 (TDP1): qHTS in cells in presence of CPT; also: nearly all actives have a fitted effect of over 55% in size
Settings: chicken DT40 Tdp1-/-;hTDP1 cells + 20 nM CPT, ATP luminescence, 48 h; series mostly up to 46.2 µM
Outline: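 Chicken DT40 Tdp1-/- cells stably complemented with human TDP1 were seeded at 400 cells/well in medium containing 20 nM camptothecin, exposed to pin-transferred compounds, and grown at 37 °C for at least 48 hr. Viability was read as ATP luminescence.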
Potency is read from the fitted curve at half-maximal effect.

| Compound | Potency |
| --- | --- |
| Cc1cc(C)nc(Nc2n[nH]c(-c3ccccc3N)n2)n1 | inactive |
| O=C(NCCCN1CCOCC1)c1cc(-c2cccc(O)c2)on1 | inactive |
| FC(F)(F)c1cc(-c2ccco2)nc(N2CCOCC2)n1 | inactive |
| COc1ccc(NC(=O)COC(=O)c2n[nH]c3ccccc23)c(OC)c1 | inactive |
| CCCC(=O)n1nc(NCc2ccc(OC)cc2)nc1NCc1ccc(OC)cc1 | inactive |
| CCOC(=O)c1cc(-c2nnc(-c3cc(OC)c(OC)c(OC)c3)o2)c(C)nc1C | 16.4 µM (active) |
| O=C(CSc1nnc2ccccn12)c1ccccc1 | inactive |
| O=C(NCC(=O)N1CCCCCCC1)c1ccccc1Cl | inactive |
| Brc1cc(/C=N/n2cnnc2)oc1Br | inactive |
| CCOC(=O)CNC(=O)c1cc2c(=O)n3cccc(C)c3nc2s1 | inactive |
| COc1cc2nc(Cl)nc(NCCO)c2cc1OC | inactive |
| CCC(=O)N(CCc1ccccc1)Cc1cc2cc(C)ccc2[nH]c1=O | inactive |
| Cc1ccc(Cl)cc1N1CCN(C(=O)c2cccn3c(=O)c4cc(Cl)ccc4nc23)CC1 | inactive |
| C=C(C)c1cccc(C(C)(C)NC(=O)NCCN(CC)CC)c1 | inactive |
| CC(C)c1ccc(NC(=O)c2ccc3c(O)c(S(=O)(=O)c4ccccc4)c(=O)[nH]c3c2)cc1 | inactive |
| CCCNC(=S)N1CCC(NC(=O)C23CC4CC(CC(C4)C2)C3)CC1 | inactive |
| C[C@H]1Cn2cnc(C(=O)N[C@@H](Cc3c[nH]c4ccccc34)C(=O)OC(C)(C)C)c2C(=O)N1 | inactive |
| CO/N=C(\C(=O)N[C@@H]1C(=O)N2C(C(=O)O)=CCS[C@H]12)c1csc(N)n1 | inactive |
| CC(Oc1cccc(NC(=O)c2cccs2)c1)C(=O)c1ccccc1 (stereo not drawn) | inactive |
| Cc1ccc(S(=O)(=O)n2nc(C)c(S(=O)(=O)N3CCCCCC3)c2C)cc1 | inactive |

| Compound | Potency |
| --- | --- |
| Cc1ccccc1NC(=S)Nc1cccc([N+](=O)[O-])c1 | inactive |
| CCCCC(=O)N/N=C(\C)CC(=O)Nc1cc(Cl)ccc1OC | inactive |
| O=C(Nc1cccnc1)c1cc(Cl)ccc1Cl | inactive |
| Cc1cc(NC(=O)CCC(=O)N(Cc2ccccc2)C(C(=O)NC2CCCC2)c2ccc(C)o2)no1 (stereo not drawn) | inactive |
| COc1cccc(CCNC(=O)c2cccc(NC(=O)C3=C(C)OCCS3)c2)c1 | 23.1 µM (active) |
| CCOC(=O)CSC1=Nc2ccccc2C2=NC(CCC(=O)NCc3ccc(F)cc3)C(=O)N12 (stereo not drawn) | inactive |
| Cc1c(NC(=S)NC(=O)CCc2ccccc2)c(=O)n(-c2ccccc2)n1C | inactive |
| CCOC(=O)C1=C(CN2CCc3ccccc32)NC(=O)NC1c1cccc([N+](=O)[O-])c1 (stereo not drawn) | 14.1 µM (active) |
| N#CCCN(C(=O)COC(=O)c1ccc2c(c1)OCCO2)c1ccccc1 | inactive |
| Nc1nc(NCC(=O)O)nc(N2CCCCCC2)c1[N+](=O)[O-] | inactive |
| O=c1c2ccccc2nc2n1C1(CCCCC1)Cc1ccccc1-2 | 16.4 µM (active) |
| Cc1cn(C)c(CC(=O)NCc2ccccc2)c1C(=O)O | inactive |
| O=C1CCC(C(=O)OCC(=O)Nc2ccc(OC(F)F)cc2)=NN1 | inactive |
| CCc1ccc2c(c1)C(c1ccc([N+](=O)[O-])cc1)=NNC(c1ccccc1)=N2 | inactive |
| CCCC(=O)Nc1cc2nn(-c3ccccc3)nc2cc1C | inactive |
| Cn1sc(=O)c2cc(S(=O)(=O)NC3CC3)ccc21 | 2.91 µM (active) |
| Fc1ccc2[nH]c3c(N4CCSCC4)ncnc3c2c1 | 11.6 µM (active) |
| Cc1ccc(NC2=C(c3ccc(C(F)(F)F)cc3)C(=O)c3ccccc32)cc1F | 8.2 µM (active) |
| CC1(C)CC(=O)C=C(N2CCOCC2)C1 | inactive |
| COCC(C)NS(=O)(=O)c1ccc(N2CCCCS2(=O)=O)cc1 (stereo not drawn) | inactive |

| Compound | Potency |
| --- | --- |
| O=C(NCCCN1CCCCCC1)C1CC(=O)N(C2CCCC2)C1 (stereo not drawn) | inactive |
| Cc1cc(C)cc(NC(=O)COC(=O)c2cc(C)oc2C)c1 | inactive |
| O=C1C=C(c2ccnc3cc(Cl)ccc23)C[C@@H](c2ccc3c(c2)OCO3)C1 | 5.8 µM (active) |
| O=C(NCCc1ccccc1)c1ccc(OCCOc2ccccc2)cc1 | inactive |
| CCCN(CC1CC1)C(=O)COC(=O)c1ccc(C)cc1O | inactive |
| O=C(NCc1ccco1)/C(=C\c1cccc([N+](=O)[O-])c1)NC(=O)c1ccco1 | inactive |
| Cc1cc(F)ccc1NC1(c2ccccc2)C(=O)c2ccccc2C1=O | inactive |
| O=C(COc1cc(Cl)c(Cl)cc1Cl)NCCc1ccccn1 | inactive |
| COc1ccc(NS(=O)(=O)c2cccc(C(=O)NCCc3ccc(S(N)(=O)=O)cc3)c2)cc1 | inactive |
| Cn1c(=O)c(-c2ccccc2)nc2cnc(N3CCNCC3)nc21 | inactive |
| CCCN(CC(=O)Nc1ccccc1C)C(=O)c1ccc2[nH]c3c(c2c1)CC(C)CC3 (stereo not drawn) | 20.6 µM (active) |
| Cc1cc2cc(CNC(=O)c3cccs3)ccc2[nH]1 | inactive |
| COc1cccc(NC(=O)C(C)Oc2ccccc2)c1 (stereo not drawn) | inactive |
| C=C(C)COc1ccc(-c2ncncc2-c2ccc(OC)cc2)c(O)c1 | inactive |
| CC[C@H](C)CCCCC(=O)N[C@@H](CCN)C(=O)N[C@H](C(=O)N[C@@H](CCN)C(=O)N[C@H]1CCNC(=O)[C@@H]([C@H](C)O)NC(=O)[C@H](CCN)NC(=O)[C@H](CCN)NC(=O)[C@H](CC(C)C)NC(=O)[C@@H](CC(C)C)NC(=O)[C@H](CCN)NC1=O)[C@@H](C)O (X4-[Dab]T[Dab][Dab][Dab][dL]L[Dab][Dab][dT]; lactam 4-C) | inactive |
| Brc1cc(Br)c(Oc2cc(Br)c(Br)cc2Br)cc1Br | inactive |
| C/C(=N\Nc1nc(Nc2ccccc2)nc(N2CCOCC2)n1)c1cccs1 | 23.1 µM (active) |
| COc1ccc(-c2noc(-c3ccc(N4CCN(c5ccccc5)CC4)c([N+](=O)[O-])c3)n2)cc1OC | 23.1 µM (active) |
